Assay results published in PubChem BioAssay AID1851 (National Center for Advancing Translational Sciences (NCATS), 2009).
Screen size: about 16,000 compounds; about 5,700 (36%) were called active. Not shown: some 24% with an inconclusive outcome. The list shows a part of the results. Unmarked numbers belong to inactive results. Calls come from the whole dose curve; as a rule, active = well fitted curve in the direction sought with a large enough effect; inconclusive = small, poorly fitted or top-dose-only effect, or effect the other way; inactive = no such curve, though single readings can be large or run the other way.

target: Cytochrome P450 1A2 (Homo sapiens) (UniProt P05177); experiment: Cytochrome panel assay with activity outcomes; details: recombinant CYP, pro-luciferin dealkylation, luminescence, p450-cyp1a2; series mostly up to 57.1 µM; activity, negative = inhibition: at the top concentration
Sequence (P05177 whole entry, looked up): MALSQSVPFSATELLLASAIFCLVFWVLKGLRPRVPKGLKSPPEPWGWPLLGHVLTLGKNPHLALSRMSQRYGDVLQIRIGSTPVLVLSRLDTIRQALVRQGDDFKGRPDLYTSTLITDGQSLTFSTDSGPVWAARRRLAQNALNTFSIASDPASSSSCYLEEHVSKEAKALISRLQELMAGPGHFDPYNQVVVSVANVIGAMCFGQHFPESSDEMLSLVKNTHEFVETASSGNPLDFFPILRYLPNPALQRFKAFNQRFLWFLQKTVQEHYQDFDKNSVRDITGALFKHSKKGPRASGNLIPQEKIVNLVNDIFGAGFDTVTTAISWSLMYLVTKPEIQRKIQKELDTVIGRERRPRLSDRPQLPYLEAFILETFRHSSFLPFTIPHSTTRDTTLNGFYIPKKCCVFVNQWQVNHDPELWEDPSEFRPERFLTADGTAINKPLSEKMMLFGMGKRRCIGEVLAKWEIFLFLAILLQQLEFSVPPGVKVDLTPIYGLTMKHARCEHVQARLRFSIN
% is set by controls: 0 for no effect and ±100 for the full control effect.

Row | SMILES | activity, negative = inhibition | AC50
1 | CCCCc1cc(=O)oc2cc(OCC(=O)N(CC)CC)ccc12 |  | 12.6 µM (active)
2 | ON(CCc1ccccn1)Cc1ccccc1 |  | 2.51 µM (active)
3 | O=[N+]([O-])c1ccc([C@@H](Nc2ccccc2)c2ccc3cccnc3c2O)cc1 | -21.3% [at 2.29 µM] | 
4 | COc1ccc(OC)c2[nH]c(=O)c(CCNC(=O)COc3ccccc3)cc12 |  | 11.2 µM (active)
5 | O=c1[nH]cc(CS(=O)(=O)Cc2c[nH]c(=O)[nH]c2=O)c(=O)[nH]1 | -24.4% [at 11.4 µM] | 
6 | CCc1nnc(NC(=O)CSc2ncnc3c2cnn3-c2ccc(OC)cc2)s1 | -0.31% | 
7 | CCCC/C=C/C(NC(=O)Oc1cccc(C(F)(F)F)c1)c1ccccc1 (configuration not stated) |  | 2.51 µM (active)
8 | CC(C)C(NC(=O)C1CCCCC1)C(=O)NCc1ccccn1 (configuration not stated) | -3.6% | 
9 | CCOc1ccc(C(F)(F)F)cc1NC(=O)c1ccc(OC)c([N+](=O)[O-])c1 |  | 3.55 µM (active)
10 | O=C(Nc1nccs1)C1Cc2ccccc2CN1S(=O)(=O)c1ccc(F)cc1 (configuration not stated) |  | 2.24 µM (active)
11 | CSc1nsc(SC)c1NC(=O)OCc1ccccc1 |  | 10 µM (active)
12 | O=c1c2ccccc2nc(-c2ccc(Br)cc2)n1Cc1ccccc1 |  | 10 µM (active)
13 | CCNc1ncc2nc(-c3ccccc3)c(=O)n(C)c2n1 |  | 0.398 µM (active)
14 | O=C(O)CCC(=O)N1CCN(c2ccccn2)CC1 | 15.9% | 
15 | O=C(O)[C@@H]1[C@@H](C(=O)Nc2ncccn2)[C@@H]2C=C[C@@H]1O2 | -13.2% [at 2.29 µM] | 
16 | Cc1ccc(C(=O)C(OC(=O)CNS(=O)(=O)c2ccccc2)c2ccccc2)cc1 (configuration not stated) | -20.7% | 
17 | Cc1ccc(C)c2sc(NC(=O)c3ccc(N4CCCCC4)c([N+](=O)[O-])c3)nc12 | 0.997% | 
18 | CN(C)C(=O)c1ccc(-c2nc(Nc3ccccc3)c3ccccc3n2)cc1 |  | 0.398 µM (active)
19 | CCCCNC(=S)NNC(=O)CCn1nc(C)c(Br)c1C |  | 14.1 µM (active)
20 | CN(C)CCCN1CCC2(CCC(C(C)(C)C)CC2)CC1 | -1.31% [at 11.4 µM] | 
21 | COc1ccc(/C(O)=C2/C(=O)C(=O)N(CCN3CCOCC3)C2c2ccc(C)cc2)cc1 (configuration not stated) | 8.1% | 
22 | CC(C)NC(=O)N1CC[C@@]2(CCCN(S(=O)(=O)c3ccccc3)C2)C1 | -2.4% | 
23 | COc1ccc(NC(=O)N2CC3(CCN(C(=O)c4ccncc4)CC3)C2)cc1 | -1.73% | 

Row | SMILES | activity, negative = inhibition | AC50
24 | N#Cc1c(-c2cccs2)nc(SCC(=O)c2cccs2)[nH]c1=O |  | 8.91 µM (active)
25 | COc1cccc2cc(NC(=O)C3CCCCC3)c(=O)oc12 |  | 1.26 µM (active)
26 | CCCCOc1ccc(CC(=O)NO)cc1 |  | 1.58 µM (active)
27 | O=c1c2ccccc2c(-c2ccc(Br)cc2)nn1Cc1ccccc1 |  | 2.82 µM (active)
28 | COC(=O)\C(C(C)=O)=C(/C=C/C=C/C=C/N(C)C)N(C)C |  | inactive
29 | COc1cccc(-c2nc(N(C)C)c3ccccc3n2)c1 |  | 0.251 µM (active)
30 | CCOC(=O)Nc1ccc2c(c1)OCO2 |  | 1.26 µM (active)
31 | CN(Cc1ccco1)c1cc(-c2ccoc2)ncn1 | -19.3% | 
32 | NCCCCCC(=O)O |  | inactive
33 | COc1ccc(-n2c(N)c(C(=O)NCc3ccco3)sc2=S)cc1 |  | 11.2 µM (active)
34 | COc1cccc(NC(=O)c2cc(-c3cccnc3)nc3c(Cl)cccc23)c1 |  | 8.91 µM (active)
35 | CN(c1ccc(C(=O)NCC2CCCO2)cc1)S(=O)(=O)c1ccccc1 (configuration not stated) |  | inactive
36 | C/C(=N\N=C1\NC(=O)CC(C(=O)O)S1)c1cccs1 (configuration not stated) | -18.6% | 
37 | O=C(Nc1cccc(-c2nc3ccccc3s2)c1)c1ccc2c(c1)OCO2 |  | 2 µM (active)
38 | O=C(CCC(=O)Nc1ccccc1)NNC(=O)c1cccs1 | -23.3% | 
39 | COc1cc2cc3c(N)c(C(=O)Nc4sc(C)c(C)c4C#N)sc3nc2cc1OC | -27.6% | 
40 | COc1ccc(-c2cc(C(F)(F)F)nc(SCc3cccc(C(=O)O)c3)n2)cc1 |  | 7.08 µM (active)
41 | Cc1nc2cnc(N3CCN(C)CC3)nc2n(Cc2cccs2)c1=O |  | 12.6 µM (active)
42 | CC(C)(C)c1cc2cccnc2n1Cc1ccccc1 |  | 14.1 µM (active)
43 | COc1ccc(-c2csc3c2[N+]2=CCC=C2C3=O)cc1 |  | 0.501 µM (active)
44 | NS(=O)(=O)c1cc2c(cc1Cl)N[C@@H](C(Cl)Cl)NS2(=O)=O | 1.35% [at 25.6 µM] | 
45 | COc1ccc(NC(=O)c2ccc3c(=O)n(Cc4ccco4)c(=S)[nH]c3c2)c(OC)c1 |  | 0.794 µM (active)
46 | CC(C)NC(=O)N1CCN(c2ccncc2S(=O)(=O)N2CCOCC2)CC1 | -4.14% | 

Row | SMILES | activity, negative = inhibition | AC50
47 | O=C(Nc1ccc2ncccc2c1)Nc1ccc2ncccc2c1 | -28.5% [at 2.29 µM] | 
48 | Cc1ccc(NC(=O)c2cc(NC(=O)CCCC(=O)O)ccc2Cl)cc1Cl | 4.24% | 
49 | CCS(=O)(=O)N1CCC(C(=O)NCC2CCCO2)CC1 (configuration not stated) | -7.48% | 
50 | Cn1c(=O)c(-c2ccccc2)nc2cnc(OCc3ccccc3)nc21 |  | 1.58 µM (active)
51 | Cc1ccc(C)c(C(=N)c2ccccc2Cc2ccccc2)c1 | -6.82% [at 2.29 µM] | 
52 | COC(=O)[C@@]1(Cc2ccccc2)[C@@H]2C(=CC(=O)[C@H]2CC(=O)C(=O)N(C)C)CN1C(=O)c1ccccc1 | -12.1% | 
53 | CC(=O)C[C@H](O)[C@@H](NC(=O)OC(C)(C)C)C(C)C | 0.505% [at 11.4 µM] | 
54 | OC[C@@H]1O[C@@H](n2cnc3c(N[C@@H]4C[C@@H]5CC[C@H]4C5)ncnc32)[C@@H](O)[C@H]1O | -14.4% | 
55 | Nc1nc(-c2ccccc2)c(-c2ccccc2)s1 |  | 2.82 µM (active)
56 | COc1cc(O)oc1C=Nc1ccc(Cl)cc1 |  | 2.24 µM (active)
57 | Cc1cc(N2CCN(C)CC2)nc2ccc(NC(=O)CCC(=O)NCc3ccco3)cc12 |  | 1.26 µM (active)
58 | COc1ccc(S(=O)(=O)NCCC(=O)NCc2ccc(F)cc2)cc1 | -6.97% | 
59 | COc1ccc2nc(SCC(=O)Nc3ccc4c(c3)OCCO4)[nH]c2c1 |  | 5.62 µM (active)
60 | COc1ccccc1NC(=S)NC(=O)c1ccc(-c2ccc(Cl)cc2)o1 |  | 2.82 µM (active)
61 | Cc1ccc(C(=O)NCCNC(=O)CN2CCOCC2)cc1 | -27.7% | 
62 | Cc1cc(C)c(C(N)=O)c(NC(=O)Nc2ccccc2)n1 |  | 3.16 µM (active)
63 | CCN(CC)CCNC(=O)c1ccc(NC(C)=O)cc1 | -7.76% | 
64 | CO[C@@H]1COC(=O)[C@H]2CCCN2C(=O)[C@@H](C)COC(=O)C/C=C\[C@H]1C | 1.25% [at 11.4 µM] | 
65 | CCOc1ccc(C2C(C(=O)O)c3ccccc3C(=O)N2CCN2CCOCC2)cc1 (configuration not stated) | -19.1% | 
66 | C#CCCCO/N=C1/C[C@@H](O)[C@@H](O)[C@@H]2[C@@H]3C(=O)N(CCC(=O)OCC)C(=O)[C@H]3CC[C@H]12 | -10.2% [at 11.4 µM] | 
67 | OCCN1CCN(CCC=C2c3ccccc3Sc3ccc(Cl)cc32)CC1 |  | 15.8 µM (active)
